# Measurements published in PubChem BioAssay.
# Unmarked numbers belong to inactive results. Some of the results follow. Active and inactive are the calls of the source.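 How the source made its calls, unless noted: active means inhibition above the primary screen's cutoff, its mean inhibition plus 3 SD (cut at about 35% in these data); inactive means the rest.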
# Assays:
# [1] = target: Glutathione S-transferase omega-1 (Homo sapiens) (UniProt P78417); test: GSTO1 inhibitor hit confirmation, counter-screen for RBBP9 inhibitor project, biochemical, fluorescence polarization, triplicate (AID 2176); details: recombinant GSTO1, probe fluorescence polarization; at 5.96 µM; hits give high values;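 further: loss of polarization as inhibitors block binding of rhodamine sulfonate ester activity probe; 0% = GSTO1 with DMSO and 100% = wells lacking GSTO1 enzyme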
# Sequence of Glutathione S-transferase omega-1 (Homo sapiens) (P78417 whole entry, looked up): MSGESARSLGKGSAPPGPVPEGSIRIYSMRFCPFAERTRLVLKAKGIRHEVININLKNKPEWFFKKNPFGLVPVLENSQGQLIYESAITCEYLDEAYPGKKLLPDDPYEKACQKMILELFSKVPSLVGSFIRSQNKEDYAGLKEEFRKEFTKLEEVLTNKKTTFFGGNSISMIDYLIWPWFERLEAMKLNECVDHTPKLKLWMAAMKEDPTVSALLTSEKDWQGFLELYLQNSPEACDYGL
# [2] = target: Protein-arginine deiminase type-4 (Homo sapiens) (UniProt Q9UM07); test: human PAD4 inhibitors, confirmation, biochemical, fluorescence polarization (AID 488796;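 active means mean inhibition across replicates above the hit cutoff set by the earlier primary screen, cut at about 15% in these data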;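 further: inhibitors block active-site labeling by the probe so polarization falls; 0% = PAD4 with probe and DMSO and 100% = probe without PAD4 enzyme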); details: recombinant PAD4, RCA probe fluorescence polarization; at 6.36 µM; hits give high values
# [3] = target: Oxytocin receptor (Homo sapiens) (UniProt P30559); test: human OXTR agonists, confirmation, fluorescence, CHO-OTR cells, triplicate (AID 434963;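 active means mean activation above about 20% derived from the earlier single-dose screen, limit read from the data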;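 further: peak over minimum fluorescence ratio per well during a 100 second FLIPR read; 0% = DMSO alone and 100% = oxytocin high control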); details: Fluo-8 calcium fluorescence, agonist, at 3 µM, hits give high values
# Sequence of Oxytocin receptor (Homo sapiens) (P30559 whole entry, looked up): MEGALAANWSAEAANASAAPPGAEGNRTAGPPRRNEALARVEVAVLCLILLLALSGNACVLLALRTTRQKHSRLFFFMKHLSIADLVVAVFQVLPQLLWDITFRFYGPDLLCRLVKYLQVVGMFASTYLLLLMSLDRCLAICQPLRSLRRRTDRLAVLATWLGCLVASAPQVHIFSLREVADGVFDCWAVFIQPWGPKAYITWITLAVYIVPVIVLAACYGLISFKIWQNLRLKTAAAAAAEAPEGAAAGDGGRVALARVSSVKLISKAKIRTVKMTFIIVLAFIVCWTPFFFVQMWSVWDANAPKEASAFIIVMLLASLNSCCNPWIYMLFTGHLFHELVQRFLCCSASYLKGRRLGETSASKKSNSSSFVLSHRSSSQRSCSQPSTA
# [4] = target: Vasopressin V1a receptor (Homo sapiens) (UniProt P37288); test: V1a receptor agonists, calcium signal, counter-screen for OXTR agonist project, triplicate, fluorescence, CHO-V1R cells (AID 434991;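 active means mean activation over triplicate exceeds the hit threshold set in the earlier primary screen, cut at about 20% in these data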;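 further: peak over basal fluorescence ratio within a 100 second read; 0% = DMSO alone and 100% = 3 nM vasopressin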); details: Fluo-8 calcium fluorescence, at 3 µM, hits give high values
# Sequence of Vasopressin V1a receptor (Homo sapiens) (P37288 whole entry, looked up, the tested form may be a part): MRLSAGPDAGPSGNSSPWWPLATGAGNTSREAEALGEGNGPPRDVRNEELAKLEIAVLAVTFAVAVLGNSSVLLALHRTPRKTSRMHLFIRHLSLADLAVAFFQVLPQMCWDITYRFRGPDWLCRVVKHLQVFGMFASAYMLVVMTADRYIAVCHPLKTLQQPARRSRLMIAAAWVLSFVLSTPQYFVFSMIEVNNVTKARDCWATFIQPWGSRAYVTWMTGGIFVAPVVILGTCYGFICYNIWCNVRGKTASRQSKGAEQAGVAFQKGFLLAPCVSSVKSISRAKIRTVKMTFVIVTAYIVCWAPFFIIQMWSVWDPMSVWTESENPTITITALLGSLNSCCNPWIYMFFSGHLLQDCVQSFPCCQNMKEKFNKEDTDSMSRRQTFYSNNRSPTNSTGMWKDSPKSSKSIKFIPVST
# [5] = target: Nuclear receptor coactivator 3 (Homo sapiens) (UniProt Q9Y6Q9); test: SRC3 coactivator transcriptional activity inhibitors, confirmation, cell-based, luminescence, quadruplicate (AID 588792;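 active means mean inhibition over 43.08%, the solvent-only control mean plus 3 SD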;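 further: 0% = DMSO treated cells and 100% = gossypol at 36 µM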); details: HEK293 GAL4-SRC3 luciferase reporter, at 3.6 µM, hits give high values
# [6] = tested on: transactivating tegument protein VP16 (Human herpesvirus 1), Gal4-VP16 luciferase reporter; test: VP16 transactivation inhibitors, counter-screen for SRC3 inhibitor project, cell-based, luminescence, high throughput (AID 588794; in the data active means inhibition above about 30%); details: mammalian cells, VP16-driven luciferase reporter luminescence; at 3.6 µM; hits give high values
# [7] = target: Photoreceptor-specific nuclear receptor (Homo sapiens) (UniProt Q9Y5X4); test: NR2E3 agonists, confirmation, biochemical, TR-FRET (AID 2379; in the data active means activation above about 20%); details: cell-free NR2E3 corepressor release, 5 h, at 3.98 µM, hits give high values
# Sequence of Photoreceptor-specific nuclear receptor (Homo sapiens) (Q9Y5X4 whole entry, looked up): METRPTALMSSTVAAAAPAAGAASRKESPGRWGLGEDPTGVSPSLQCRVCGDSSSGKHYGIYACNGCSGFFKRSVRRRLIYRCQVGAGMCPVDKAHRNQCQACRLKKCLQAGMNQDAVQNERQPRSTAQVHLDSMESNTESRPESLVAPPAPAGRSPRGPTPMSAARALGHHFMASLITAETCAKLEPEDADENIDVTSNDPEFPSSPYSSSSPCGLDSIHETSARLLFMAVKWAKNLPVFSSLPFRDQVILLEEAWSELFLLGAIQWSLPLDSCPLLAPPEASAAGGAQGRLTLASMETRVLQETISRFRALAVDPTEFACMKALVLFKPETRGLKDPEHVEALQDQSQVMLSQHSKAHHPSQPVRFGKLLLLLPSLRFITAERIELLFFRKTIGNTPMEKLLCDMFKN
# [8] = target: Peroxisome proliferator-activated receptor gamma (Homo sapiens) + Nuclear receptor corepressor 2 (Homo sapiens) (UniProt P37231+Q9Y618); test: agonists of PPARg-NCOR2 corepressor interaction, counter-screen for NR2E3 agonist project, biochemical, TR-FRET (AID 504787; in the data active means inhibition above about 20%;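 further: 0% = DMSO vehicle and 100% = wells without protein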); details: TR-FRET PPARg-NCOR2 coregulator interaction, at 3.98 µM, hits give high values
# Sequence of Peroxisome proliferator-activated receptor gamma (Homo sapiens) + Nuclear receptor corepressor 2 (Homo sapiens) (P37231 whole entry, looked up): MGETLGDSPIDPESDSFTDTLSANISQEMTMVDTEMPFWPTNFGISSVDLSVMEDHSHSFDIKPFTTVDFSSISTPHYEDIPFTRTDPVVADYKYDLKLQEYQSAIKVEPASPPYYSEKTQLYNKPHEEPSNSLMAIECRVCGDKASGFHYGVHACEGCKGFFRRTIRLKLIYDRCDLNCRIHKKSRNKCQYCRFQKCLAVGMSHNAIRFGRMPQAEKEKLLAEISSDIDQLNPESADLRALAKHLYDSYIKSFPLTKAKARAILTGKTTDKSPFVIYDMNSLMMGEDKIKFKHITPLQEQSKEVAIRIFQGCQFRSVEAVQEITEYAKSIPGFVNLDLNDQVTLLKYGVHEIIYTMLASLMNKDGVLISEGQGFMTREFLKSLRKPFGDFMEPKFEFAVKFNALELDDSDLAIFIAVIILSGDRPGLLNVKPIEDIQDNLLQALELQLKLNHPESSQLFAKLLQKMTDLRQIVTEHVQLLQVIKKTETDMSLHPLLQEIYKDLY
# Sequence of Peroxisome proliferator-activated receptor gamma (Homo sapiens) + Nuclear receptor corepressor 2 (Homo sapiens) (Q9Y618 whole entry, looked up): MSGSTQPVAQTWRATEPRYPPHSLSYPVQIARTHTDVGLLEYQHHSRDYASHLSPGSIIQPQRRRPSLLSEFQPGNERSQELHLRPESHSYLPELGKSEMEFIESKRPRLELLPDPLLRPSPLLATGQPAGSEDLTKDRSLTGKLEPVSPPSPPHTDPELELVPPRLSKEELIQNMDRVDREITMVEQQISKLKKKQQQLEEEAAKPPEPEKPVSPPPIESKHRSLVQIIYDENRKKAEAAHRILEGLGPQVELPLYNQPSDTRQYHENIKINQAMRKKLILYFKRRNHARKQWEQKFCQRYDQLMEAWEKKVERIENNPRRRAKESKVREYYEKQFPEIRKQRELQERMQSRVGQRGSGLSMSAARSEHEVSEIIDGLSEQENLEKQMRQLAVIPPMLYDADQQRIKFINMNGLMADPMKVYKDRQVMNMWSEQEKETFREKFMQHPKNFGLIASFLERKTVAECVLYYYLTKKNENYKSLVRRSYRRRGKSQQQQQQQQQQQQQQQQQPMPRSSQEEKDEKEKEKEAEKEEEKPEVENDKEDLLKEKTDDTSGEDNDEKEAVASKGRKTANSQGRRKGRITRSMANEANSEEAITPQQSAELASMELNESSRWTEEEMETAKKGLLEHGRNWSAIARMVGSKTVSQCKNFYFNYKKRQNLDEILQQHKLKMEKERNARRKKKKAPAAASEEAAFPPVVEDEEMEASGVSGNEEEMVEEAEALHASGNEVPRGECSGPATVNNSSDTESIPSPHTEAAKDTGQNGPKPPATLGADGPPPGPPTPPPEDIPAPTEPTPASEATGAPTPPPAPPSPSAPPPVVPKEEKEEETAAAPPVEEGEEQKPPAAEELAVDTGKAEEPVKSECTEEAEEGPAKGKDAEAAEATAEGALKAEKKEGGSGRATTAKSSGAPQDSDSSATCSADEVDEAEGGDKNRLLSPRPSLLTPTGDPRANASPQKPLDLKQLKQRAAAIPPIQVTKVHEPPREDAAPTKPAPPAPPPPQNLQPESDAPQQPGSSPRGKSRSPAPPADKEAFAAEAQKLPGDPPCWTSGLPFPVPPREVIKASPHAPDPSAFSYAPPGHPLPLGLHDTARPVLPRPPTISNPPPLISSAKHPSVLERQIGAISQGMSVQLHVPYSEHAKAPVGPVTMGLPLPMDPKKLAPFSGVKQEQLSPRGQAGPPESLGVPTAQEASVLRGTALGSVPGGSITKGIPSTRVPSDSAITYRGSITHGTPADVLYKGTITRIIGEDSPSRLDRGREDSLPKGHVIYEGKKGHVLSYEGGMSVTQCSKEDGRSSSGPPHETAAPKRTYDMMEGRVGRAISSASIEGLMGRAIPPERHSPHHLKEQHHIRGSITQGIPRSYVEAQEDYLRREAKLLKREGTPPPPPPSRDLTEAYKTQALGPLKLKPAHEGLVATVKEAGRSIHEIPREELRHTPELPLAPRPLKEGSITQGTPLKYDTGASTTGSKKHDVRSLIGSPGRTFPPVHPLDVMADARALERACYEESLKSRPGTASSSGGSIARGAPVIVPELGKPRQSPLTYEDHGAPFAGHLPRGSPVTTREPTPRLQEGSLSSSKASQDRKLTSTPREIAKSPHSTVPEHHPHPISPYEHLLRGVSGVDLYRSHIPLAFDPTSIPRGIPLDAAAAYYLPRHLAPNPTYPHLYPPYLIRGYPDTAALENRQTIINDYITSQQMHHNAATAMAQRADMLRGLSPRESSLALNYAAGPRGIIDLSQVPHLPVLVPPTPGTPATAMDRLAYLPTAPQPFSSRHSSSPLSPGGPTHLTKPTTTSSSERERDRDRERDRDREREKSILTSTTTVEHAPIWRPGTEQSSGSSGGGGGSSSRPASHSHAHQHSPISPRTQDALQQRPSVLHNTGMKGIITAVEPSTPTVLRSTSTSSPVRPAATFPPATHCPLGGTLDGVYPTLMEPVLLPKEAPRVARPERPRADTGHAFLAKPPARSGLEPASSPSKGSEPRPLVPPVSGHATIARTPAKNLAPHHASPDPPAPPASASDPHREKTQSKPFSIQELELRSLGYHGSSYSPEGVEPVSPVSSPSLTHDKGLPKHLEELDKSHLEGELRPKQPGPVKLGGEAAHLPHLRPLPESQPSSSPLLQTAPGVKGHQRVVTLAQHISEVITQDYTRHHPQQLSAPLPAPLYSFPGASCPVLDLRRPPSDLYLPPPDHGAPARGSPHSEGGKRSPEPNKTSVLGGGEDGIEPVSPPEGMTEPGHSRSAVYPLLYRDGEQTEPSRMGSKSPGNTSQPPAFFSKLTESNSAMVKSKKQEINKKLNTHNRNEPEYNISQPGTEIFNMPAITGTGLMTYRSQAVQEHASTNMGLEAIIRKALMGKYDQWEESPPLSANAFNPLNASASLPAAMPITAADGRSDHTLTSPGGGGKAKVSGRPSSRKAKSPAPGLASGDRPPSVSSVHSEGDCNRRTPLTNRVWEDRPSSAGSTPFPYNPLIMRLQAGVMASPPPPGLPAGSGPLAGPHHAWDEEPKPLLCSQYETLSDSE
# [9] = target: Lytic switch protein BZLF1 (Epstein-Barr virus (strain B95-8)) (UniProt P03206); test: EBV Zta binding to ZRE DNA, inhibitors, confirmation, biochemical, fluorescence polarization, triplicate (AID 2361;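 active means mean inhibition across triplicate runs above the hit threshold derived for the original primary screen, cut at about 33% in these data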;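 further: 0% = Zta with DMSO and 100% = wells lacking Zta protein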); details: at 11.1 µM, hits give high values
# Sequence of Lytic switch protein BZLF1 (Epstein-Barr virus (strain B95-8)) (P03206 whole entry, looked up): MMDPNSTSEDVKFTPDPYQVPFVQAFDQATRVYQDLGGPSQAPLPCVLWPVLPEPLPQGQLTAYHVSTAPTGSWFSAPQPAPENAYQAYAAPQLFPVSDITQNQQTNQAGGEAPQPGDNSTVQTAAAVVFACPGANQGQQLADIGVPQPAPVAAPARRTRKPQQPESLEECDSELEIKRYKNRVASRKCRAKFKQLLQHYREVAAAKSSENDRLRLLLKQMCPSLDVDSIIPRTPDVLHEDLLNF
# [10] = tested on: Epstein-Barr virus nuclear antigen 1 (EBNA-1), Human herpesvirus 4; test: EBNA-1 DNA-binding inhibition, counter-screen for ZTA inhibitor project, biochemical, fluorescence polarization (AID 2362; call rule not given here); details: at 14.8 µM, hits give high values
# [11] = target: Platelet-activating factor acetylhydrolase (Homo sapiens) (UniProt Q13093); test: pPAFAH (PLA2G7) enzyme inhibitors, confirmation, biochemical, fluorescence polarization, human (AID 463230;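 active means mean inhibition of the triplicate above the hit cutoff set for the earlier primary screen, cut at about 25% in these data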;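 further: 0% = enzyme with DMSO and 100% = wells lacking pPAFAH enzyme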); details: recombinant pPAFAH, FP-Rh probe fluorescence polarization; at 3.39 µM; hits give high values
# [12] = tested on: transactivating tegument protein VP16 (Human herpesvirus 1); test: VP16 transactivation reporter inhibitors, counter-screen for SRC2 inhibitor project, cell-based, luminescence, single concentration (AID 652007; in the data active means inhibition above about 36%); details: cell-based VP16 transactivation luciferase reporter, at 8.9 µM, hits give high values
# [13] = target: Nuclear receptor coactivator 2 (Homo sapiens) (UniProt Q15596); test: SRC2 coactivator transcriptional activity inhibitors, confirmation, cell-based, luminescence, HEK293, triplicate (AID 652008;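 active means mean inhibition above 46.5%, the solvent-only control mean plus 3 SD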;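 further: 0% = DMSO-treated cells and 100% = Gossypol at 36 µM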); details: HEK293 GAL4-SRC2 luciferase reporter, at 8.9 µM, hits give high values
# [14] = target: Galanin receptor type 2 (Homo sapiens) (UniProt O43603); test: GALR2 antagonists, retest of hits, confirmation, cell-based (AID 866; in the data active means inhibition above about 27%;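 further: cells stimulated with galanin at about its EC80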); details: GALR2-expressing cells, antagonist mode, at 4 µM, hits give high values
# [15] = inhibitors of NFAT-driven beta-lactamase reporter, confirmation, counter-screen for GALR2 antagonist project, CHO NFAT-bla cells, FRET readout (AID 867;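 active means inhibition above the mean inhibition across tested compounds plus 3 SD, cut at about 27% in these data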;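 further: 0% = 500 nM thapsigargin stimulated wells and 100% = unstimulated BSA only wells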); details: thapsigargin-stimulated, at 4.2 µM, hits give high values
# [16] = StAR promoter reporter inhibitors, counter-screen for LRH-1 inverse agonist project, cell-based, luminescence, high throughput (AID 651611; in the data active means inhibition above about 28%); details: StAR promoter luciferase reporter counterscreen, at 3.6 µM, hits give high values
# [17] = target: Nuclear receptor subfamily 5 group A member 2 (Homo sapiens) (UniProt O00482); test: LRH-1 (NR5A2) inverse agonists, retest, confirmation, cell-based, luminescence (AID 651613; in the data active means inhibition above about 42%;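 further: HEK293T cells co-transfected with LRH-1 and StAR promoter luciferase reporter; 0% = vehicle wells and 100% = parental cells lacking receptor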); details: cell-based LRH-1 luciferase reporter, inverse agonism; at 3.6 µM; hits give high values
# [18] = target: Steroidogenic factor 1 (Homo sapiens) (UniProt Q13285); test: SF1 (NR5A1) inverse agonists, counter-screen for LRH-1 inverse agonist project, cell-based, luminescence, high throughput (AID 651614; in the data active means inhibition above about 44%;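 further: cells cotransfected with StAR promoter reporter and SF1 expression vector; 0% = vehicle on cells with receptor and 100% = vehicle on cells lacking receptor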); details: cell-based SF1 luciferase reporter, at 3.6 µM, hits give high values
# [19] = VP16 transactivation reporter inhibitors, counter-screen for LRH-1 inverse agonist project, cell-based, luminescence, high throughput (AID 651615; in the data active means inhibition above about 33%); details: Gal4-VP16 luciferase reporter cells, at 3.6 µM, hits give high values
# [20] = target: Receptor-interacting serine/threonine-protein kinase 2 (Homo sapiens) (UniProt O43353); test: NOD2-RIPK2 binding disruptors, retest, confirmation, fluorescence, CHO cells, BLA complementation, triplicate (AID 624370;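 active means mean inhibition across replicates above a set limit taken from the earlier primary screen, cut at about 21% in these data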;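 further: 0% = DMSO-only wells and the high end = clavulanate BLA-blocked wells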); details: CCF4 FRET, at 4.98 µM, hits give high values
# [21] = beta-lactamase reporter inhibitors in CHO cells, confirmation, artefact control for NOD2-RIPK2 interaction inhibitor project, cell-based, CHO-K1 CMV-bla, CCF4 FRET, fluorescence (AID 624371;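 active means mean inhibition above the low-control mean inhibition plus three low-control SD, cut at about 11% in these data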;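 further: 0% = DMSO only wells and 100% = clavulanate high control wells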); details: CCF4 FRET ratio, counterscreen, at 4.98 µM, hits give high values
# [22] = target: Serine protease HTRA1 (Homo sapiens) (UniProt Q92743); test: HTRA1 protease inhibitors, retest, confirmation, biochemical, fluorescence polarization (AID 540248;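 active means mean inhibition over three repeats above a set limit taken from the earlier primary screen, cut at about 37% in these data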;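 further: 0% = HTRA1 with DMSO and 100% = wells lacking HTRA1; inhibitors block probe binding so polarization drops and inhibition rises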); details: recombinant HTRA1, FP-rhodamine activity-based probe, at 5.96 µM, hits give high values
# [23] = target: (Lyso)-N-acylphosphatidylethanolamine lipase (Mus musculus) (UniProt Q8VD66); test: ABHD4 inhibitors, retest, confirmation, biochemical, fluorescence polarization, mouse (AID 720658;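 active means mean inhibition across replicates above the hit cutoff set in the primary screen, cut at about 30% in these data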;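 further: 0% = wild-type ABHD4 with DMSO and 100% = catalytically dead S159A mutant with DMSO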); details: purified mABHD4, FP-Rh probe fluorescence polarization; at 8.92 µM; hits give high values
# [24] = Gal4-VP16 luciferase reporter inhibitors, counter-screen for COUP-TFII antagonist project, cell-based, luminescence, HEK293 (AID 687007; in the data active means inhibition above about 13%); details: at 8.5 µM, hits give high values
# [25] = target: COUP transcription factor 2 (Homo sapiens) (UniProt P24468); test: NR2F2 transcriptional activity inhibitors, confirmation, cell-based, luciferase reporter, HEK293, triplicate (AID 687008;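 active means mean inhibition over three repeats above a set limit taken from the earlier primary screen, cut at about 38% in these data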;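 further: 100% = cells given the luciferase reporter alone without the COUP-TF2 vector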); details: HEK293 NGFI-A luciferase reporter, luminescence; at 8.5 µM; hits give high values
smiles,measurement,setting,value
CC(C)CC[n+]1ccn(C2=C([O-])c3ccccc3C(=O)/C2=N\S(=O)(=O)c2ccccc2)c1,inhibition,[1],68.2% (active)
Oc1c(C=Nc2cccc3nsnc23)ccc2ccccc12,inhibition,[1],69.9% (active)
same,inhibition,[2],-54.5%
CC(C)(C)n1cnnc1Sc1ccc([N+](=O)[O-])cn1,inhibition,[1],28.1%
O=C(Nc1cc(N2CCOCC2)ncn1)NC1(C(F)(F)F)Oc2ccc(Cl)cc2O1 (centres undefined),inhibition,[1],8.59%
COc1ccccc1CCCNC(=O)C1CCC(=O)N(CCN2CCOCC2)C1 (centres undefined),inhibition,[1],5.53%
CCOC(=O)c1c(NC(=O)c2ccc(S(=O)(=O)N(C)CC3CCCO3)cc2)sc2c1CC(C)(C)NC2(C)C (centres undefined),inhibition,[1],4.04%
C/C(=N\NS(=O)(=O)c1ccc(Cl)cc1)c1ccc(NC(=O)c2ccco2)cc1,activation,[3],17.6%
same,activation,[4],11.1%
CC(CO)(CO)NC(=O)c1ccc(=O)[nH]n1,activation,[3],-0.33%
same,activation,[4],0.63%
CCN(CCCNC(=O)c1ccc2c(c1)NC(=O)CN2C)c1cccc(C)c1,inhibition,[1],36.3% (active)
same,inhibition,[5],10.3%
same,inhibition,[6],1.36%
Cc1cccc(NC(=O)c2sc3nc(N4CCOCC4)c4c(c3c2N)CCCC4)c1,activation (reported as inhibition),[7],-1.32%
same,inhibition,[8],-0.47%
CSc1nnc(SCc2nc3sc(C(=O)O)c(C)c3c(=O)[nH]2)s1,inhibition,[9],55.8% (active)
same,inhibition,[10],5.58%
same,inhibition,[11],43.4% (active)
NC(=O)C1=C[C@H](c2csc3ccccc23)C[C@H](OCc2ccc(CO)cc2)O1,activation,[3],17.8%
same,activation,[4],10.2%
CC1(C)Cc2ccccc2-c2[nH]c(=S)[nH]c(=O)c21,activation (reported as inhibition),[7],28.7% (active)
same,inhibition,[8],25.9% (active)
CCCCCCCCCCOC(=O)Cn1c(COc2cccc(OC)c2)[n+](C)c2ccccc21,activation,[3],12%
same,activation,[4],14.7%
COc1cc2[nH]c(=S)n(Cc3ccc(C)o3)c(=O)c2cc1OC,activation (reported as inhibition),[7],-5.72%
same,inhibition,[8],-2.05%
c1ccc(C2CNCc3c2ccc2ccccc32)cc1 (centres undefined),activation,[3],15.8%
same,activation,[4],6.47%
C#CCOCCOCCOCCNc1nc(N2CCN(C(=O)CCCCCCCCCCNC(=O)[C@H]([C@@H](C)CC)n3cc(CCCCN=C(N)N)nn3)CC2)nc(N2CCN(C(=O)CCCCCCCCCCNC(=O)[C@H](CO)n3cc(CCCSC)nn3)CC2)n1,inhibition,[9],57.5% (active)
same,inhibition,[10],1.4%
CCOc1cc(/C=C(\C#N)c2nc(-c3cccs3)c(NC(C)=O)s2)ccc1O,activation,[3],31.9% (active)
same,activation,[4],25.4% (active)
N#Cc1c(N)nc2c3c(sc(=N)c2c1N)NC(=O)CC3c1ccccc1Cl (centres undefined),activation (reported as inhibition),[7],-9.26%
same,inhibition,[8],-7.41%
Cc1ccc(N(Cc2cc(=O)[nH]c3ccccc23)C(=O)CCl)cc1,inhibition,[1],90% (active)
same,inhibition,[12],33.7%
same,inhibition,[13],51.6% (active)
O=C1C(=O)N(CCN2CCOCC2)C(c2cccc(Cl)c2)/C1=C(/O)c1ccc2c(c1)OCO2 (centres undefined),activation (reported as inhibition),[7],32.8% (active)
same,inhibition,[8],31.2% (active)
CC1=C/C(=N\OS(=O)(=O)c2ccccc2)C=CC1=O,inhibition,[14],90% (active)
same,inhibition,[15],83.7% (active)
same,inhibition,[1],7.61%
O=C(c1ccco1)N1CCN(C(=O)C2CC(c3ccc(F)cc3)=NO2)CC1 (centres undefined),activation,[3],-0.63%
same,activation,[4],0.05%
Cc1nn(-c2ccccc2)c(C)c1NC(=O)CCl,inhibition,[1],83.7% (active)
same,inhibition,[16],28.1% (active)
same,inhibition,[17],35.5%
same,inhibition,[18],61.1% (active)
same,inhibition,[19],-83.9%
COc1ccc(Cl)cc1NC(=O)NCC1CCN(Cc2ccccc2F)CC1,activation,[3],7.35%
same,activation,[4],6.95%
CN(Cc1ccccc1)Cc1ccccc1F,activation (reported as inhibition),[7],-2.78%
same,inhibition,[8],-3.03%
CN1CCN(CCCNC(=O)c2ccc(/C=C3\Oc4ccccc4N(Cc4ccc(Cl)cc4)C3=O)cc2)CC1,inhibition,[9],51.8% (active)
same,inhibition,[10],-1.35%
same,inhibition,[20],29% (active)
same,inhibition,[21],12% (active)
O=C(NNC(=S)NC(=O)c1cn(-c2ccccc2)nc1-c1ccccc1)c1ccncc1,activation,[3],4.81%
same,activation,[4],9.53%
COc1ccc(N2CCN(C(=O)CN3C(=O)COc4ccccc43)CC2)cc1,inhibition,[9],-8.37%
same,inhibition,[10],-9.94%
CCCc1ccc(OCC(=O)NNC(=S)NC(=O)c2ccco2)cc1,activation,[3],13.2%
same,activation,[4],20.2%
CC(C)c1ccc(C2C(C(=O)c3ccco3)=C(O)C(=O)N2CC2CCCO2)cc1 (centres undefined),activation (reported as inhibition),[7],-0.08%
same,inhibition,[8],1.84%
Cc1cccc(N2CCN(c3ccc(NC(=O)/C=C\C(=O)O)cc3)CC2)c1,inhibition,[1],7.27%
same,inhibition,[22],6.16%
same,inhibition,[23],0.64%
CCOC(=O)C1=C(c2ccc(OC)cc2)C(=O)c2ccccc2C1=O,inhibition,[1],8.3%
same,inhibition,[24],80.8% (active)
same,inhibition,[25],93.5% (active)
COc1cccc(CNCCc2c[nH]c3ccccc23)c1OCc1ccccc1F,activation,[3],14.2%
same,activation,[4],12.1%
